Records with an inconclusive call do not appear. Where a call stands in place of a potency, no number is given. Some structures have more than one record in an assay (separate samples or runs), and their calls can disagree. Calls of active or inactive are those of the source. Unless noted, calls come from the whole dose curve; as a rule, active = well fitted curve in the direction sought with a large enough effect; inconclusive = small, poorly fitted or top-dose-only effect, or another doubt; inactive = no such curve, though single readings can be large; an effect the other way counts as inactive or inconclusive.
Legend:
[1] = Quantitative high throughput screen for delayed death inhibitors of the malarial parasite plastid, 48 hour incubation (AID 488752); note: nearly all actives have a fitted effect of over 65% in size
How it was run: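 Luciferase-expressing P. falciparum in RBCs, 2% Hct, 0.1% parasitemia final; RPMI 1640 + 0.5% Albumax; 48 h, 37 C, 5% CO2; luminescence readout, signal drop = growth inhibition.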

[2] = target: Thioredoxin reductase 1, cytoplasmic (Rattus norvegicus) (UniProt O89049); assay: qHTS Assay for Substrates of Mammalian Selenoprotein Thioredoxin Reductase 1 (TrxR1) (AID 488772);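 note: series mostly up to about 57 µM; a drop in NADPH fluorescence below the no-compound background marks a TrxR1 substrate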
Sequence of Thioredoxin reductase 1, cytoplasmic (Rattus norvegicus) (O89049 whole entry, looked up): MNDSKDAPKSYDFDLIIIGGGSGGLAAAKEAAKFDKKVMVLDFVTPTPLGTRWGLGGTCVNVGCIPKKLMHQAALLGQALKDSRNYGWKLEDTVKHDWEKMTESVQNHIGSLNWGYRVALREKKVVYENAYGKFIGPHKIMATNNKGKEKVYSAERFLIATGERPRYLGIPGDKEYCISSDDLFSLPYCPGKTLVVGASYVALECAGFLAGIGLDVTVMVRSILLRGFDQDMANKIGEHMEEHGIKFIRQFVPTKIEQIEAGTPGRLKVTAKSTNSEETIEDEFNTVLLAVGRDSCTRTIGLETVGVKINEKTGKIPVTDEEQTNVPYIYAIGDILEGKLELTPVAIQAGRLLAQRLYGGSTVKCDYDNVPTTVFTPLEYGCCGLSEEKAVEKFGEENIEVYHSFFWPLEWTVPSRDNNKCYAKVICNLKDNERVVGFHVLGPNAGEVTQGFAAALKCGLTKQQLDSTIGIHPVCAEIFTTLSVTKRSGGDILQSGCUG
How it was run: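 In this dual-purpose format, potential substrates are identified from the first fluorescence read after selenite addition, not from the 8-minute delta. Rat enzyme is preincubated with NADPH and then with compound at ~22 deg C.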

[3] = target: Thioredoxin reductase 1, cytoplasmic (Rattus norvegicus) (UniProt O89049); assay: qHTS Assay for Inhibitors of Mammalian Selenoprotein Thioredoxin Reductase 1 (TrxR1) (AID 488773); details: Potency: inhibition;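 note: drop in NADPH fluorescence over an 8 min run after selenite addition; series mostly up to about 57 µM; nearly all actives have a fitted effect of over 40% in size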
How it was run: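 Inhibition is scored from the loss of NADPH fluorescence between first and last reads of an 8-min kinetic run. Selenite (400 uM) was the substrate, added after 15 min compound preincubation at room temperature.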

[4] = target: Flap endonuclease 1 (Homo sapiens) (UniProt P39748); assay: qHTS Validation Assay for the Inhibitors of Human Flap endonuclease 1 (FEN1) (AID 488816)
Sequence of Flap endonuclease 1 (Homo sapiens) (P39748 whole entry, looked up): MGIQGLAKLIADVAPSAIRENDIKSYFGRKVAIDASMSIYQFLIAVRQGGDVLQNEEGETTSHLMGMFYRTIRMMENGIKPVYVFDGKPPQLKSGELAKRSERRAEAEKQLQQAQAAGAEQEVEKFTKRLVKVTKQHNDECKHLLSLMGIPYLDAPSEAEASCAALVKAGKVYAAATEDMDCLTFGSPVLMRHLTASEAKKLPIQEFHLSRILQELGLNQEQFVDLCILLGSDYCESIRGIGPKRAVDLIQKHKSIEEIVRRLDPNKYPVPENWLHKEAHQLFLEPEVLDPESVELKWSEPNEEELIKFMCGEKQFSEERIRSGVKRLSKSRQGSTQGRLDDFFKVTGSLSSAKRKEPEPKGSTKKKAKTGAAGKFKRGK
How it was run: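 qHTS format: compounds and 10 nM FEN1 incubated 15 min at room temperature before adding 50 nM substrate. Cleavage followed by reads at 0 and 15 min; normalized data fitted to a four-parameter Hill curve.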

[5] = target: M-phase phosphoprotein 8 (Homo sapiens) (UniProt Q99549); assay: qHTS Validation Assay for Inhibitors for MPP8 Chromodomain Interactions with Methylated Histone Tails (AID 488949); note: nearly all actives have a fitted effect of over 55% in size; note: potency is the fitted concentration of half-maximal effect
Sequence of M-phase phosphoprotein 8 (Homo sapiens) (Q99549 whole entry, looked up): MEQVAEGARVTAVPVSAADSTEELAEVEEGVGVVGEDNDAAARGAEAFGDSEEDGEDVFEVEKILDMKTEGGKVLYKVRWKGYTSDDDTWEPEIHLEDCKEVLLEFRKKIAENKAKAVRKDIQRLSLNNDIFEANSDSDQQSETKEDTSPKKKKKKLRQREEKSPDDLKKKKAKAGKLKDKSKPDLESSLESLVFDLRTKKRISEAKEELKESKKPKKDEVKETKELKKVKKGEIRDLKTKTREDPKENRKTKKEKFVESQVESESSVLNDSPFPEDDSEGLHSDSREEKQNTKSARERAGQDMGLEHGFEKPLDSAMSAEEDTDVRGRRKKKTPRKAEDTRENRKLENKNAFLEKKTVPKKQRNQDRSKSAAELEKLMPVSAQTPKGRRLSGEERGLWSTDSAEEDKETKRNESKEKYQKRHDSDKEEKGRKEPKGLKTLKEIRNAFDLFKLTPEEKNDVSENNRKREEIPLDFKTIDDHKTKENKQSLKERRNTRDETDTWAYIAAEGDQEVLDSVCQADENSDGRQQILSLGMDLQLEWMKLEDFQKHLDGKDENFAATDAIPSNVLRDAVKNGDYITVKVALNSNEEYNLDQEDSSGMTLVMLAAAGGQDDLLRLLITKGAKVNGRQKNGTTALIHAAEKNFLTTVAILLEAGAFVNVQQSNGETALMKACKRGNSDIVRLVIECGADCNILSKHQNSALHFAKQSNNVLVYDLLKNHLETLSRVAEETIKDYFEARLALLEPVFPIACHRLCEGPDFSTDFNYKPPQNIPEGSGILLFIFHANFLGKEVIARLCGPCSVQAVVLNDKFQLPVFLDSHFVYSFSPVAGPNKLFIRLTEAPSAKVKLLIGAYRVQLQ
How it was run: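 MPP8 (50 nM) was preincubated with biotinylated H3(1-18)K9me3 peptide (50 nM) in PBS pH 7.4, 0.01% Tween-20 for 30 min at room temperature, then with compounds for 30 min; binding was detected by AlphaScreen.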

[6] = target: Methanococcus maripaludis chaperonin (MmCpn) (UniProt Q6LX38); assay: High-Throughput Screening for Modulators of Cytosolic Chaperonin Activity: MmCpn Primary Screen (AID 488978);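 note: 50 nM MmCpn enzyme hydrolysing 30 µM ATP at 37 °C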
Sequence of Methanococcus maripaludis chaperonin (MmCpn) (Q6LX38 1-543): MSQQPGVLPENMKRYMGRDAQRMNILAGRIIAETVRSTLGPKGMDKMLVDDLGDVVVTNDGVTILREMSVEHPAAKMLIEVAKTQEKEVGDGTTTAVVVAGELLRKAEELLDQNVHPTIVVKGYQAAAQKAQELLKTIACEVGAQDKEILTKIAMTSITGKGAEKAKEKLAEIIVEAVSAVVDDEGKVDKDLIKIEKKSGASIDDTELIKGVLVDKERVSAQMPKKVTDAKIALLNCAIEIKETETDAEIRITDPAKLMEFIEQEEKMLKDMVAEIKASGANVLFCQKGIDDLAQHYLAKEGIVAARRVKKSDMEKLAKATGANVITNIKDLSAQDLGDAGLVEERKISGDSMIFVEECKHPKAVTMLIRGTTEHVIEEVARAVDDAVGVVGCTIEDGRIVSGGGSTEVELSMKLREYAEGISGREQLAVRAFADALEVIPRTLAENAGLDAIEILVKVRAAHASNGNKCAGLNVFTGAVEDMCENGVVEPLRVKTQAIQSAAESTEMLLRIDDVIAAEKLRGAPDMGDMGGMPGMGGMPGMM
How it was run: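 MmCpn (50 nM final) was preincubated with compound 5 min at RT, then 30 uM ATP (final) was added and the reaction ran 10 min at 37C. ADP produced was detected by Transcreener HTRF (ex 320 nm; em 590/665 nm).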

[7] = target: Transient receptor potential cation channel subfamily V member 1 (Homo sapiens) (UniProt Q8NER1); assay: HTS Assay for Compounds that Act as Enhancers of the Vanilloid Receptor 1 (AID 488979)
Sequence of Transient receptor potential cation channel subfamily V member 1 (Homo sapiens) (Q8NER1 whole entry, looked up): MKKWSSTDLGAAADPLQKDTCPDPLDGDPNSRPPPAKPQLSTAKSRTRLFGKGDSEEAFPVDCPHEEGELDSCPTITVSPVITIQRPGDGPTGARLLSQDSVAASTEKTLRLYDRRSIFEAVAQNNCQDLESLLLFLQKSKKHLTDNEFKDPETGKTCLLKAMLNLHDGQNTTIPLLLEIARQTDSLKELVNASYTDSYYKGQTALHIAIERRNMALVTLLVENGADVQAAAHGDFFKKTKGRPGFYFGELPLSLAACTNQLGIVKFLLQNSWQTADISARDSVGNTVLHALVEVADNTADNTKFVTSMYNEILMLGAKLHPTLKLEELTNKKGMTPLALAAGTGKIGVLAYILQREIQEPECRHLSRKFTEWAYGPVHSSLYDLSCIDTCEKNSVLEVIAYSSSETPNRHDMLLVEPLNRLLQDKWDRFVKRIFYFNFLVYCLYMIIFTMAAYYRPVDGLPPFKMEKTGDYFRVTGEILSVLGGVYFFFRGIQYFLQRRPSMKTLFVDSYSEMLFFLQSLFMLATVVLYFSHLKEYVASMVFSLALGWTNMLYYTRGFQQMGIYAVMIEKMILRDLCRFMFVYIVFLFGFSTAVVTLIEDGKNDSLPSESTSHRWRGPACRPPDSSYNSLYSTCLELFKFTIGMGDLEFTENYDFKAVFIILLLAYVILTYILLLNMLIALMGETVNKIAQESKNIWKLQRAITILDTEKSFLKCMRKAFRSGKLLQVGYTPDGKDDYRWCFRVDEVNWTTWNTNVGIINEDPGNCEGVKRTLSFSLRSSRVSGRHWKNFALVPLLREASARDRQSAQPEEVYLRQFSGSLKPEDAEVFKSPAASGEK
How it was run: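 Calcium influx kinetics via Fluo-8 (480/520 nm) in TRPV1-expressing cells, 2000/well cultured overnight at 35.5C. Compound-alone read 3 min (agonist phase), followed by EC20 capsaicin challenge for 2 min (enhancer phase).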

[8] = target: Thyrotropin receptor (Homo sapiens) (UniProt P16473); assay: qHTS Assay for Antagonists of the Thyroid Stimulating Hormone Receptor (AID 488980); note: series mostly up to about 58 µM
Sequence of Thyrotropin receptor (Homo sapiens) (P16473 whole entry, looked up): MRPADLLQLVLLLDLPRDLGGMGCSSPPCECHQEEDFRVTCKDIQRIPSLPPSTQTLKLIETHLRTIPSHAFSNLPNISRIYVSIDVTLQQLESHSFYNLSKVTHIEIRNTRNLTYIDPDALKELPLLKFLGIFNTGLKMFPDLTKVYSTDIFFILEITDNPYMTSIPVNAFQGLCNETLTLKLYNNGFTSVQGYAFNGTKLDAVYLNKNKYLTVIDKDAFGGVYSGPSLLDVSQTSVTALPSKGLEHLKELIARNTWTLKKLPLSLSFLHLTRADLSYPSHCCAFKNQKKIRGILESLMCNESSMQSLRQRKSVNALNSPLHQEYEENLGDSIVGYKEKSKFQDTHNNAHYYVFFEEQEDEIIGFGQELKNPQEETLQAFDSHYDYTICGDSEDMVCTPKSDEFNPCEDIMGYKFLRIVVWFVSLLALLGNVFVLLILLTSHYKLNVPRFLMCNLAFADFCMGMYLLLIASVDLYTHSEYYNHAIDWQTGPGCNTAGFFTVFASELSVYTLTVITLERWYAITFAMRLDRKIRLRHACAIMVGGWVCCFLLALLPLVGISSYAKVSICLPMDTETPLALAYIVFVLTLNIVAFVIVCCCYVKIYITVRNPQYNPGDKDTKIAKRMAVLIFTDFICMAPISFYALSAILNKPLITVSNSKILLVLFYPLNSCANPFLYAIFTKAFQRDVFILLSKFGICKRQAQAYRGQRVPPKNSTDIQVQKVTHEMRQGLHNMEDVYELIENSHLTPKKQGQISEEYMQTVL
How it was run: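 HEK293 cells transfected with human TSHR, suspended in HEPES-buffered HBSS with 70 uM RO 20-1724, were treated with compounds plus TSH at EC80 (4 nM final). cAMP was measured by competitive HTRF (cryptate anti-cAMP antibody, cAMP-d2 acceptor).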

[9] = target: D(1A) dopamine receptor (Homo sapiens) (UniProt P21728); assay: HTS Assay for Allosteric Agonists of the Human D1 Dopamine Receptor: Primary Screen for Agonists (AID 488981)
Sequence of D(1A) dopamine receptor (Homo sapiens) (P21728 whole entry, looked up): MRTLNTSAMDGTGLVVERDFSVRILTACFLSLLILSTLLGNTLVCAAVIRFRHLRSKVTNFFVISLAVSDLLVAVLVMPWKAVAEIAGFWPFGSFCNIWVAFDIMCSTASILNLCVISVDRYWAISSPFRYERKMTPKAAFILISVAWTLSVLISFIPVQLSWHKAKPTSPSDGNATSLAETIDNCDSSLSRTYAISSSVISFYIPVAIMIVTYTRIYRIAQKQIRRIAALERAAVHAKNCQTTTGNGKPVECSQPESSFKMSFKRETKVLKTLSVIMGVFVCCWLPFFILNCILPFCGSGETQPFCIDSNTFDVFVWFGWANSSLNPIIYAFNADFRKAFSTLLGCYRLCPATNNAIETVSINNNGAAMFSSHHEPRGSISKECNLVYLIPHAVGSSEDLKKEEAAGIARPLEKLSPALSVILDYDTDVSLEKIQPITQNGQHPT
How it was run: (§1)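 Calcium flux in an inducible, force-coupled HEK293 Trex D1 line (overnight at 30 C): agonist mode is the 180 s kinetic read after compound; potentiator mode is the following 180 s read after dopamine at EC20.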

[10] = target: D(1A) dopamine receptor (Homo sapiens) (UniProt P21728); assay: HTS Assay for Allosteric Agonists of the Human D1 Dopamine Receptor: Primary Screen for Potentiators (AID 488982)
How it was run: as §1

[11] = target: D(1A) dopamine receptor (Homo sapiens) (UniProt P21728); assay: HTS Assay for Allosteric Agonists of the Human D1 Dopamine Receptor: Primary Screen for Antagonists (AID 488983);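 note: calcium flux response to an EC80 dopamine challenge measured with no-wash dye; nearly all actives have a fitted effect of over 65% in size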
How it was run: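 Calcium flux readout, no-wash dye, inducible HEK293 T-REx D1 line (force-coupled). Compound added after 10 s baseline, 180 s kinetic read; then dopamine at EC80, further 180 s read.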

[12] = target: ATP-dependent 6-phosphofructokinase (Trypanosoma brucei brucei) (UniProt O15648); assay: qHTS Assay to Find Inhibitors of T. brucei phosphofructokinase: hit validation (AID 492961);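 note: luminescence reports ADP formed as PFK phosphorylates fructose-6-phosphate with ATP; series mostly up to about 51 µM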
How it was run: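 In this biochemical qHTS validation, titrated compounds were tested against 1.25 nM PFK with 0.1 mM ATP and 0.5 mM F6P. Percent activity came from controls lacking or containing enzyme.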

[13] = Validation screen for small molecules that induce genotoxicity in human embryonic kidney (HEK293T) cells expressing luciferase-tagged ELG1 (AID 493106)
How it was run: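 qHTS format; 2,000 HEK293T ELG1-luc cells/well; 23 nL compound via pin tool; 16 hr, 37 °C/5% CO2; ONE-Glo, 30 min RT; luminescence read.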

[14] = target: Thyrotropin-releasing hormone receptor (Homo sapiens) (UniProt P34981); assay: qHTS for Small Molecule Agonists and Allosteric Enhancers of Human TRH Receptor: Validation Screen for Agonists (AID 493127;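 active = calcium activation more than 3 SD above the typical response in the agonist read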;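 note: intracellular calcium rise by fluo-8 fluorescence before TRH EC20 addition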); details: TRH receptor agonist cell assay; at 2 µM; stronger effect = higher value
Sequence of Thyrotropin-releasing hormone receptor (Homo sapiens) (P34981 whole entry, looked up): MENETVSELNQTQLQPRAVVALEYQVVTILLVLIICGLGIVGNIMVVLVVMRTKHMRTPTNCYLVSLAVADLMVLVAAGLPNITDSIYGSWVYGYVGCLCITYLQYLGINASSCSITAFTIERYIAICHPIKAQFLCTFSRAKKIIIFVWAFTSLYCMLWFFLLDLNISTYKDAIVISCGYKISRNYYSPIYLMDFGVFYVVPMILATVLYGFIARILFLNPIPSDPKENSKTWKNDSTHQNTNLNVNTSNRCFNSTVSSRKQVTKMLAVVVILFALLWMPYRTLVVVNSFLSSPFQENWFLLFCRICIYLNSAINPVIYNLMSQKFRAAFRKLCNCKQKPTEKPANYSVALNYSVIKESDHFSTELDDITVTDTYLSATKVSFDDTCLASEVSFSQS
How it was run: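 Read-out: intracellular calcium release measured kinetically by FDSS (fluo-8, ex 480/em 530 nm), 1 reading/s after a 10-cycle baseline. TRHR cells, 2000/well, cultured 18 h at 33.5C, dye-loaded at room temp. Compound-evoked positive calcium signal flags agonists.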

[15] = Nrf2 qHTS screen for inhibitors: Validation (AID 493153; active = well fitted inhibition curve with a large enough effect in the main read-out, with a control signal flat, not every such curve was filed as active); details: Potency: luciferase luminescence; viability change: measured here: cytotoxicity max response
How it was run: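 Concentration-response test in A549 ARE_Fluc reporter cells (5% FBS OPTI-MEM), compound exposure 18-24 h at 37°C, 5% CO2. Cell viability measured first by CellTiter-Fluor fluorescence; ARE-driven luciferase luminescence then measured as Nrf2 activity.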

[16] = qHTS for Inhibitors of Cell Surface uPA Generation: Validation Assay (AID 493164);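 note: RAW 264.7 macrophage cells exposed to compound for 18 h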
How it was run: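 Compounds are titrated over seven points (2.45 nM–38.3 uM final) onto pre-plated RAW 264.7 cells and incubated for 18 h. Retained intracellular ATP, measured with ATP-Lite, indicates blocked lethal factor entry.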

[17] = target: Galactokinase (Homo sapiens) (UniProt P51570); assay: qHTS Validation Assay for Inhibitors of Human Galactokinase (GALK) (AID 493189)
How it was run: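 GALK (5 nM) with 35 uM ATP and 100 uM galactose in HEPES pH8.0, MgCl2, NaCl, DTT, BSA; 1 h at room temperature. Residual ATP read by Kinase-Glo Plus luminescence after 10 min.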

[18] = target: Chromobox protein homolog 1 (Homo sapiens) (UniProt P83916); assay: qHTS Validation Assay for Inhibitors of HP1-beta Chromodomain Interactions with Methylated Histone Tails (AID 488953);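 note: loss of AlphaScreen luminescence from HP1-beta binding biotinylated H3K9me3 peptide; series mostly up to about 110 µM; nearly all actives have a fitted effect of over 50% in size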
Sequence of Chromobox protein homolog 1 (Homo sapiens) (P83916 whole entry, looked up): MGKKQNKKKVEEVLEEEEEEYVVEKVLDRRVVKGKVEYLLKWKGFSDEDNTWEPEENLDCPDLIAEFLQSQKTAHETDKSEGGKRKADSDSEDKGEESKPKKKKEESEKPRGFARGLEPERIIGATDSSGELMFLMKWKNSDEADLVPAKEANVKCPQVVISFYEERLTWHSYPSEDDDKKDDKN
How it was run: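 AlphaScreen proximity readout: streptavidin donor and Ni-chelate acceptor beads, 10 ug/mL final, 30 min dark, RT. Complex of 50 nM HP1-beta and 50 nM b-H3(1-18)K9me3 formed 30 min, then compound-treated 30 min; PBS pH 7.4/0.01% Tween-20.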

[19] = target: ATPase family AAA domain-containing protein 5 (Homo sapiens) (UniProt Q96QE3); assay: Validation screen for small molecules that inhibit ELG1-dependent DNA repair in human embryonic kidney (HEK293T) cells expressing luciferase-tagged ELG1 (AID 493107);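 note: cells co-treated with the DNA-damaging agent 5-fluorouridine alongside compound; series mostly up to about 46 µM; inhibitors lower the ELG1-luciferase luminescence signal; nearly all actives have a fitted effect of over 70% in size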
How it was run: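 ELG1-luciferase HEK293T reporter; 5-fluorouridine + compound/DMSO, 16 hr, 37 °C, 5% CO2; ONE-Glo 30 min RT; luminescence read, qHTS format.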

Compound: NCCCCCC(=O)O
- Potency [1]: inactive
- outcome [2]: inactive
- Potency [3]: inactive
- Potency [4]: inactive
- Potency [5]: inactive
- outcome [6]: inactive
- outcome [7]: inactive
- outcome [8]: inactive
- Potency [9]: inactive
- Potency [10]: inactive
- Potency [11]: inactive
- Potency [12]: inactive
- Potency [13]: inactive
- activation [14]: 0.0625% (inactive)
- Potency [15]: inactive
- viability change [15]: 0%
- outcome [16]: inactive
- Potency [17]: inactive

Compound: NS(=O)(=O)c1cc2c(cc1Cl)NCNS2(=O)=O
- Potency [1]: inactive
- outcome [2]: inactive
- Potency [3]: inactive
- Potency [4]: inactive
- Potency [5]: inactive
- Potency [18]: inactive
- outcome [6]: inactive
- outcome [7]: inactive
- outcome [8]: inactive
- Potency [9]: inactive
- Potency [10]: inactive
- Potency [11]: inactive
- Potency [13]: inactive
- activation [14]: 0.938% (inactive)
- Potency [15]: inactive
- viability change [15]: -1.09%
- outcome [16]: inactive
- Potency [17]: inactive

Compound: Cn1c(=O)c2[nH]cnc2n(C)c1=O
- Potency [1]: inactive
- outcome [2]: inactive
- Potency [3]: inactive
- Potency [4]: inactive
- Potency [5]: inactive
- Potency [18]: inactive
- outcome [6]: inactive
- outcome [7]: inactive
- outcome [8]: inactive
- Potency [9]: inactive
- Potency [10]: inactive
- Potency [11]: inactive
- Potency [19]: inactive
- activation [14]: 0.688% (inactive)
- Potency [15]: inactive
- viability change [15]: 0.231%
- outcome [16]: inactive
- Potency [17]: inactive

Compound: Cn1cnc2c1c(=O)[nH]c(=O)n2C
- Potency [1]: inactive
- outcome [2]: inactive
- Potency [3]: inactive
- Potency [4]: inactive
- Potency [5]: inactive
- Potency [18]: inactive
- outcome [6]: inactive
- outcome [7]: inactive
- outcome [8]: inactive
- Potency [9]: inactive
- Potency [10]: inactive
- Potency [11]: inactive
- Potency [13]: inactive
- Potency [19]: inactive
- activation [14]: 0.562% (inactive)
- Potency [15]: inactive
- viability change [15]: -9.08%
- outcome [16]: inactive
- Potency [17]: inactive

Compound: CN1C(C(=O)Nc2ccccn2)=C(O)c2ccccc2S1(=O)=O
- Potency [1]: inactive
- outcome [2]: inactive
- Potency [3]: inactive
- Potency [4]: inactive
- Potency [5]: inactive
- outcome [6]: inactive
- outcome [7]: inactive
- outcome [8]: inactive
- Potency [9]: inactive
- Potency [10]: inactive
- Potency [11]: inactive
- Potency [12]: inactive
- Potency [13]: inactive
- activation [14]: 0.812% (inactive)
- outcome [16]: inactive
- Potency [17]: inactive

Compound: CC(C)(Oc1ccc(C2CC2(Cl)Cl)cc1)C(=O)O (configuration not stated)
- Potency [1]: inactive
- outcome [2]: inactive
- Potency [3]: inactive
- Potency [4]: inactive
- Potency [5]: 39.8 µM (active) and inactive
- Potency [18]: inactive
- outcome [6]: inactive
- outcome [7]: inactive
- outcome [8]: inactive
- Potency [9]: inactive
- Potency [10]: inactive
- Potency [11]: inactive
- Potency [12]: inactive
- Potency [13]: inactive
- Potency [19]: inactive
- outcome [16]: inactive
- Potency [17]: inactive

Compound: COc1ccc2c(c1)c(CC(=O)O)c(C)n2C(=O)c1ccc(Cl)cc1
- Potency [1]: inactive
- outcome [2]: inactive
- Potency [3]: inactive
- Potency [4]: inactive
- Potency [5]: inactive
- Potency [18]: inactive
- outcome [6]: inactive
- outcome [7]: inactive
- outcome [8]: inactive
- Potency [9]: inactive
- Potency [11]: inactive
- Potency [13]: inactive
- outcome [16]: inactive
- Potency [17]: inactive

Compound: Cc1ccccc1N1C(=O)c2cc(S(N)(=O)=O)c(Cl)cc2NC1C (configuration not stated)
- Potency [1]: inactive
- outcome [2]: inactive
- Potency [3]: inactive
- Potency [4]: inactive
- Potency [5]: inactive
- outcome [6]: inactive
- outcome [7]: inactive
- outcome [8]: inactive
- Potency [9]: inactive
- Potency [10]: inactive
- Potency [11]: inactive
- Potency [13]: inactive
- Potency [19]: inactive
- Potency [15]: inactive
- viability change [15]: 10.1%
- outcome [16]: inactive
- Potency [17]: inactive
